High-throughput results (PubChem)
Most compounds without a hit are left out; they make up all but 1.2% or so of the library.
RGS16-Gao: regulators of human RGS16-Galphao interaction | O15492+P09471 | bead-based flow cytometry RGS16-Galphao binding, fluorescence; actives lie on both sides | binding response (% of control), % at 10 µM | 220,000 compounds, 0.38% hits; call rule not given here;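 note: Galphao activated by GDP with aluminum fluoride before binding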
RGS8-Gao reg: modulates binding of RGS8 to human Galphao; multiplexed bead flow cytometry; actives lie on both sides; response (percent of control binding), % at 10 µM; 220,000 compounds, 0.34% hits; P09471; in the data active = response below about 60% or above about 140%; inactive = in between;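 note: Galphao activated as the GDP aluminium fluoride complex binding bead-coupled RGS8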
Target sequence (P09471 whole entry, looked up): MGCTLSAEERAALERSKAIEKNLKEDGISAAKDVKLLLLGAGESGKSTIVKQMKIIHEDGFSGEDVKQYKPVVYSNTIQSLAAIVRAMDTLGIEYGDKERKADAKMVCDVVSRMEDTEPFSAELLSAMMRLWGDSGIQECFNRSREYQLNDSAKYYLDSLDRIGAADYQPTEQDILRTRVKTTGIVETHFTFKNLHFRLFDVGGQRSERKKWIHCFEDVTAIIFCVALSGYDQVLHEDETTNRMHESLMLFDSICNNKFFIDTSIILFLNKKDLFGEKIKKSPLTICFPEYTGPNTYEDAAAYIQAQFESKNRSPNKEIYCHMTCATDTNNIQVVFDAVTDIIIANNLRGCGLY
RGS7-Gao: human RGS7-Galphao interaction regulation. AID 1439. Multiplexed bead flow cytometry, RGS7-Galphao binding; actives lie on both sides. 220,000 compounds, 0.35% hits. P09471. binding response (% of control), % at 10 µM; in the data active = binding response below about 49% or above about 150%; inconclusive = no clear call, values can overlap the other calls; inactive = in between;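 note: fluorescent Galphao held in activated GDP-AlF4 state binding bead-coupled RGS7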
RGS4-Gao reg: modulates binding of RGS4 to human Galphao. binding response (% of control), % at 10 µM. AID 1415. 220,000 compounds, 0.33% hits. Multiplexed bead flow cytometry; actives lie on both sides. P09471; in the data active = binding response below about 49% or above about 150%; inactive = in between;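 note: fluorescent Galphao activated with aluminum fluoride binding bead-coupled RGS4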
GSH fluor: GSH bead compound fluorescence profile; fluorescence (KMESF) at 10 µM; AID 1776; GSH beads flow cytometry, compound fluorescence 488/530 nm; stronger effect = higher value; 190,000 compounds, 0.25% hits; in the data active = fluorescence above about 89;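 note: glutathione beads carrying GST-tagged Bcl family fusion proteins plus one bare bead set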
Avidin bead fluor: compound fluoresces at 488/530 nm on avidin beads. compound fluorescence 488/530 nm, flow cytometry; stronger effect = higher value. fluorescence (KMESF) at 10 µM. 220,000 compounds, 0.38% hits; in the data active = fluorescence above about 47
Each line names hits and unclear results; the compound was inactive in the other large screens; [ ] = dose if it differs, or a comment.

N#Cc1ccc(COC(=O)C2CCC(=O)N2)cc1 (configuration not stated)	GSH fluor 258
CCn1nc(C)c(CN2CCc3c([nH]c4ccccc34)C2c2ccc(F)c(OC)c2)c1C (configuration not stated)	none
CCOc1ccccc1N1C(=O)CC(Nc2ccc(N3CCOCC3)cc2)C1=O (configuration not stated)	GSH fluor 245
CCOC(=O)C1=C(c2ccccc2)O/C(=C(/C#N)C(F)(F)F)S1	Avidin bead fluor 59
Cc1cc2ncn(C(=O)N3CCCCCC3)c2cc1C	GSH fluor 97
CC(=O)OCC(=O)Nc1ccc(Cl)cc1Cl	GSH fluor 231
O=C(CCCc1nc2ccccc2s1)NCc1ccccc1F	none
CCc1nccn1S(=O)(=O)c1cc(Br)ccc1OC	none
CCOc1c(OC(C)=O)ccc(/C=C2\N=C(SCC)SC2=O)c1[N+](=O)[O-]	Avidin bead fluor 78
C=CCc1cccc(/C=N/NC(=O)c2ccccc2OC)c1O	none
C=CCNC(=S)NNC(=O)c1ccc(=O)n(Cc2ccc(Cl)cc2Cl)c1	RGS7-Gao inconclusive
Cc1cc(NC(=O)C2(c3ccccc3)CCCC2)no1	Avidin bead fluor 59
NCCSc1c(-c2ccccc2)[nH]c2ccccc12	RGS16-Gao -3.3, RGS8-Gao reg 13, RGS7-Gao -8.4, RGS4-Gao reg 5.5
O=C(CN1CCN(Cc2ccc(Cl)cc2)C1=O)NCCCN1CCN(c2ccc(F)cc2)CC1	none
CCOC(=O)c1c(C)[nH]c(C(=O)Cn2nnc(-c3ccccc3)n2)c1C	GSH fluor 265
O=C(Nc1ccc(C2=NCCN2)cc1)c1ccc(Cl)c(C(=O)Nc2ccc(C3=NCCN3)cc2)c1	RGS7-Gao inconclusive (no result: GSH fluor)
O=c1cc(CN2CCN(c3ccccc3O)CC2)nc2sccn12	GSH fluor 255
Cc1ccc(NC(=O)Cn2ccc([N+](=O)[O-])n2)cc1Cl	none
COc1ccc(NC(=O)CCN2CCN(S(=O)(=O)c3ccc(OC)cc3)CC2)cc1	none
CC(C)C12CN3CC(C(C)C)(CN(C1)C3c1ccccc1)C2O (configuration not stated)	GSH fluor 253
OC(CSc1ccccc1Cl)CN1CCN(c2ccccc2F)CC1 (configuration not stated)	Avidin bead fluor 89
CCOC(=O)C1=C(C)OC(N)=C(C(=O)OCC)C1c1ccncc1 (configuration not stated)	GSH fluor 244
CC(C)N=C(NS(=O)(=O)NC(=O)c1ccccc1)c1ccccc1	none
C=C(C)c1cccc(C(C)(C)NC(=O)NCCCn2ccnc2)c1	Avidin bead fluor 50
COc1ccc(C(=O)OCCN2CCOCC2)cc1	GSH fluor 96
COc1ccc(OC)c(C2C=C(c3ccc(C)c(C)c3)Nc3nnnn32)c1 (configuration not stated)	Avidin bead fluor 51
COc1ccc(S(=O)(=O)N2CCCCCC2)cc1NC(=O)Cc1ccccc1	Avidin bead fluor 48
CCCC(C)C(=O)Nc1ccc(S(=O)(=O)Nc2nccs2)cc1 (configuration not stated)	none
O=C(c1cccc(F)c1)N1CCN(C2CCCCC2)CC1	GSH fluor 269
CC(C)c1ccc(NC(=O)COC(=O)C2=COCCO2)cc1	none
CCn1c(SCC(=O)Nc2ccc(-c3nc4ccc(C)cc4s3)cc2)nnc1-c1ccccc1	Avidin bead fluor 256
CCN1C(=O)S/C(=C/c2ccsc2)C1=O	Avidin bead fluor 52
Cc1ccc(N2CN(Cc3cccnc3)CNC2=S)cc1	none
CCCCN(c1ccccc1)S(=O)(=O)c1cccc2cccnc12	RGS7-Gao inconclusive (no result: GSH fluor, Avidin bead fluor)
N#C/C(=C\c1c(Cl)cccc1Cl)c1nc2ccccc2[nH]1	RGS7-Gao inconclusive (no result: GSH fluor)
C=CCNS(=O)(=O)c1cccc2cc(C(=O)O)c(O)cc12	Avidin bead fluor 50
CCOc1ccc(CC(=O)NNC(=S)NC2CCCCC2)cc1OCC	GSH fluor 128
N#CC(=C1N=c2ccccc2=N1)c1c(O)[nH]c2ccccc12	none
CNC(=S)N1N=C(c2ccc(Br)cc2)CC1c1ccc(Br)cc1 (configuration not stated)	Avidin bead fluor 48
CCN(CC)c1ccc(NC(=O)Cn2nnc(-c3cccc(OC)c3OC)n2)c(C)c1	GSH fluor 266
CCc1cccc(C)c1NC(=O)C1CCCO1 (configuration not stated)	GSH fluor 251
Cc1ccc(S(=O)(=O)Nc2nc(C)c(NC(=O)OCCCl)s2)cc1	Avidin bead fluor 62
O=S1(=O)C=CC(c2ccccc2)C1 (configuration not stated)	RGS7-Gao inconclusive (no result: GSH fluor)
COc1ccc(/C=C/C(=O)c2ccccc2O)cc1	RGS4-Gao reg 159.0[activator], Avidin bead fluor 69
O=S(=O)([N-]c1nc2ccccc2nc1-[n+]1ccccc1)c1ccc(F)cc1	RGS7-Gao inconclusive
